According to PubChem BioAssay (EPA / NIEHS):
Results filed as inconclusive are left out. Some structures have more than one record in an assay (separate samples or runs), and their calls can disagree. The source made the active and inactive calls. The calls were made as follows: active = hit-call score of the fitted dose curve at least 0.9, where 1 is the maximum; inconclusive = response in the unintended direction; inactive = score below 0.9.

Tests used:
[1] = biological target: PGR (gene 5241) (UniProt P06401); assay: TOX21_PR_BLA_Followup_Antagonist_ratio: Tox21 HEK293 Progesterone Receptor (PR) Antagonism Beta-lactamase Follow-Up Assay, Ratio (AID 2283934)
Procedure, shortened: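 PR-UAS-bla HEK293T cells, 3,000/well in 2% charcoal-stripped FBS, given compound plus 1nM R5020 agonist for 16 hr at 37C. Beta-lactamase FRET substrate 2 hours, ratio cleaved/uncleaved fluorescence; viability by CellTiter-Glo in same wells.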

[2] = TOX21_PR_BLA_Followup_Agonist_viability: Viability Assessment in the Tox21 HEK293 Progesterone Receptor (PR) Agonism Beta-lactamase Follow-Up Assay (AID 2283935);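 also: signal loss means lower viability so actives are cytotoxic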
Procedure, shortened: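 PR-UAS-bla HEK293T cells in 2% charcoal-stripped FBS medium, plated 6 hr before compound addition, exposed 16 hr at 37C. Viability read by CellTiter-Glo ATP luminescence after 30 min at room temperature, in the same wells as the beta-lactamase readout.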

[3] = TOX21_PR_BLA_Followup_Antagonist_viability: Viability Assessment in the Tox21 HEK293 Progesterone Receptor (PR) Antagonism Beta-lactamase Follow-Up Assay (AID 2283936);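 also: hits lower the luminescence signal meaning cytotoxicity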
Procedure, shortened: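 PR-UAS-bla HEK293T cells (3,000/well, 2% charcoal-stripped FBS) given compound plus R5020 agonist, 16 h at 37C. CellTiter-Glo added after bla read, 30 min at room temperature; luminescence loss indicates cytotoxicity.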

[4] = biological target: PGR (gene 5241) (UniProt P06401); assay: TOX21_PR_LUC_Followup_Antagonist: Tox21 HEK293 Progesterone Receptor (PR) Antagonism Luciferase Follow-Up Assay (AID 2283938);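 also: curve fitted upward as signal gain over DMSO baseline despite antagonist label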
Procedure, shortened: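 Cells are grown 5 days in charcoal-stripped-FBS assay medium, plated, left 5 h, then dosed with compound and incubated 16 h. ONE-Glo reagent is added and luminescence read after 30 min.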

[5] = TOX21_PR_LUC_Followup_Agonist_viability: Viability Assessment in the Tox21 HEK293 Progesterone Receptor (PR) Agonism Luciferase Follow-Up Assay (AID 2283941);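 also: loss of signal means cytotoxicity so actives lower viability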
Procedure, shortened: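 HEK293-PR-A-luc cells, kept in 10% charcoal-stripped FBS medium, were treated with compounds for 16 h at 37C. Viability read as cellular ATP by luciferase-coupled luminescence; loss of signal indicates cytotoxicity.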

[6] = TOX21_p53_BLA_p2_viability: Viability Assessment in the Tox21 HCT-116 p53 Agonism Beta-lactamase Assay, Phase 2 (AID 2283591);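 also: actives lower the ATP signal meaning cytotoxicity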
Procedure, shortened: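 HCT-116 p53-bla cells (4000/well) rested 5 h at 37C, then received compounds in DMSO (217-fold dilution) for 16 h at 37C, 5% CO2. After the CCF4 read, CellTiter-Glo was added; ATP luminescence was read after 30 min at room temperature.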

[7] = biological target: Cellular tumor antigen p53 (Homo sapiens) (UniProt P04637); assay: TOX21_p53_BLA_p3_ratio: Tox21 HCT-116 p53 Agonism Beta-lactamase Assay, Ratio, Phase 3 (AID 2283596)
Procedure, shortened: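 HCT116 p53-bla cells (4000/well) given compound in DMSO (217-fold dilution) after 5 h, incubated 16 h at 37C. CCF4-AM substrate 2 h at room temperature; 460/530 nm emission ratio, gain fitted against DMSO.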

[8] = biological target: Cellular tumor antigen p53 (Homo sapiens) (UniProt P04637); assay: TOX21_p53_BLA_p5_ratio: Tox21 HCT-116 p53 Agonism Beta-lactamase Assay, Ratio, Phase 5 (AID 2283599)
Procedure, shortened: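 HCT-116 cells carrying a p53-inducible beta-lactamase reporter were seeded at 4000 cells/well and dosed after 5 h with compound in DMSO (217-fold dilution). After 16 h at 37C, CCF4-AM substrate was added for 2 h, and the 460/530 nm emission ratio was scored as gain-of-signal versus DMSO.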

[9] = TOX21_p53_BLA_p5_viability: Viability Assessment in the Tox21 HCT-116 p53 Agonism Beta-lactamase Assay, Phase 5 (AID 2283600)
Procedure, shortened: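 4000 cells/well; 5 h pre-incubation; DMSO compounds pin-transferred, 217-fold dilution; 16 h, 37C/5% CO2; CCF4-AM 2 h RT; CellTiter-Glo 30 min RT; luminescence.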

[10] = biological target: Cellular tumor antigen p53 (Homo sapiens) (UniProt P04637); assay: TOX21_p53_BLA_p4_ratio: Tox21 HCT-116 p53 Agonism Beta-lactamase Assay, Ratio, Phase 4 (AID 2283601)
Procedure, shortened: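 HCT116 cells carrying an inducible beta-lactamase reporter were plated at 4000 cells/well, rested 5 h, then exposed to compounds in DMSO (217-fold dilution) for 16 h at 37C. CCF4-AM substrate was loaded 2 h at room temperature; 460/530 nm emission ratio scored gain-of-signal versus DMSO.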

[11] = TOX21_p53_BLA_p4_viability: Viability Assessment in the Tox21 HCT-116 p53 Agonism Beta-lactamase Assay, Phase 4 (AID 2283597);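 also: hits lower the luminescence signal meaning cytotoxicity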
Procedure, shortened: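 Cells plated, 5 h pre-incubation; DMSO compounds pinned (217-fold dilution); 16 h, 37C/5% CO2; CCF4-AM 2 h RT; CellTiter-Glo 30 min RT; luminescence read.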

[12] = biological target: THRB (gene 7068) (UniProt P10828); assay: TOX21_TRB_BLA_Antagonist_Followup_ratio: Tox21 Thyroid Hormone Receptor beta Antagonism Beta-lactamase (BLA) Follow-Up Assay, Ratio (AID 2283958)
Procedure, shortened: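 HEK293T cells with a GAL4-TRb LBD fusion and UAS-bla reporter, 3,000 cells/well in phenol red-free DMEM with 2% charcoal-stripped FBS. Exposed 18 h at 37C to 11 concentrations in triplicate; CCF4 460:530 nm ratio after 2 h, DMSO-referenced.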

[13] = TOX21_TRB_BLA_Antagonist_Followup_viability: Viability Assessment in the Tox21 Thyroid Hormone Receptor beta Antagonism Beta-lactamase (BLA) Follow-Up Assay (AID 2283961)
Procedure, shortened: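 TRβ-bla HEK293T (human TRβ LBD fused to GAL4 DBD), 3,000 cells/well, 2% charcoal-stripped FBS, phenol red-free medium; 18 h compound exposure, 37C; CellTiter-Glo 30 min RT; luminescence, loss-of-signal readout.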

[14] = biological target: THRB (gene 7068) (UniProt P10828); assay: TOX21_TRB_COA_Antagonist_Followup_ratio: Tox21 Thyroid Hormone Receptor beta Antagonism through Coactivator Recruitment Follow-Up Assay, Ratio (AID 2283967)
Procedure, shortened: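 Cell-free TR-FRET coactivator recruitment with GST-tagged TRβ LBD (5.0 nM) and fluorescein-labeled SRC-2 peptide (200 nM) detected by terbium anti-GST antibody (2 nM). The 520:495 nm emission ratio was normalized to DMSO (0%) and T3 (100%).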

[15] = biological target: Retinoic acid receptor RXR-alpha (Homo sapiens) (UniProt P19793); assay: TOX21_TR_RXR_BLA_Antagonist_Followup_ratio: Tox21 Thyroid Hormone Receptor beta Retinoid X Receptor alpha (RXRa) Antagonism Beta-lactamase (BLA) Follow-Up Assay, Ratio (AID 2283972)
Procedure, shortened: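 HEK293T RXRa-bla, 2% charcoal-stripped FBS medium, 16 h compound exposure at 37C, qHTS 11 conc x3. CCF4 FRET ratio ch2/ch1 (460:530), DMSO = baseline, loss-of-signal fit.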

[16] = TOX21_TR_RXR_BLA_Antagonist_Followup_viability: Viability Assessment in the Tox21 Thyroid Hormone Receptor beta Retinoid X Receptor alpha (RXRa) Antagonism Beta-lactamase (BLA) Follow-Up Assay (AID 2283979)
Procedure, shortened: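 RXRa-UAS-bla HEK293T cells seeded 2,500/well in phenol red-free DMEM with 2% charcoal-stripped FBS, attached 5 h, then exposed to compounds at 11 concentrations in triplicate for 16 h at 37C/5% CO2. Viability read by CellTiter-Glo ATP luminescence; bidirectional fit versus DMSO.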

Sequence of Cellular tumor antigen p53 (Homo sapiens) (P04637 whole entry, looked up): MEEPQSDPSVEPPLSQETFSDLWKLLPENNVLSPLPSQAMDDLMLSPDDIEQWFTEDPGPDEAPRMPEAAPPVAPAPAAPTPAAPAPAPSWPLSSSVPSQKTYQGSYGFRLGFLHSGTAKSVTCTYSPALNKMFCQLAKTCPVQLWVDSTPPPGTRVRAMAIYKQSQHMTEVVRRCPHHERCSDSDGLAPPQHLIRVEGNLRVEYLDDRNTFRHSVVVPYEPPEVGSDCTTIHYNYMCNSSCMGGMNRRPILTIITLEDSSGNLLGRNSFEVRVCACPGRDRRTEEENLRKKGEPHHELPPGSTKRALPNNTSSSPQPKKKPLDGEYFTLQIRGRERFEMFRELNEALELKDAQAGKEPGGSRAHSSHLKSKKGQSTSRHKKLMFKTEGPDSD
Sequence of THRB (gene 7068) (P10828 whole entry, looked up, the tested form may be a part): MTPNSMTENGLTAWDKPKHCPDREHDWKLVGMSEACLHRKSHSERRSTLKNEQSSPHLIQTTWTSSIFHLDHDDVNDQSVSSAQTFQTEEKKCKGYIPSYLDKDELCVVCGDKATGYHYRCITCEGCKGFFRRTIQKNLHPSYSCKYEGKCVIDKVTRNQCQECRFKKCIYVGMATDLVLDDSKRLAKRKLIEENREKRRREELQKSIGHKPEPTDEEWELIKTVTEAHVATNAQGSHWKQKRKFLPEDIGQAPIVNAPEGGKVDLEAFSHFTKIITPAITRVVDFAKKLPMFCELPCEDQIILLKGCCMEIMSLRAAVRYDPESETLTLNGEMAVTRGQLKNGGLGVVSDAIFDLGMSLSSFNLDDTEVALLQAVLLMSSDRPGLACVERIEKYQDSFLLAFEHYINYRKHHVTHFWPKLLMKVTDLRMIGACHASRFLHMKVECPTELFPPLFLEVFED
Sequence of PGR (gene 5241) (P06401 whole entry, looked up): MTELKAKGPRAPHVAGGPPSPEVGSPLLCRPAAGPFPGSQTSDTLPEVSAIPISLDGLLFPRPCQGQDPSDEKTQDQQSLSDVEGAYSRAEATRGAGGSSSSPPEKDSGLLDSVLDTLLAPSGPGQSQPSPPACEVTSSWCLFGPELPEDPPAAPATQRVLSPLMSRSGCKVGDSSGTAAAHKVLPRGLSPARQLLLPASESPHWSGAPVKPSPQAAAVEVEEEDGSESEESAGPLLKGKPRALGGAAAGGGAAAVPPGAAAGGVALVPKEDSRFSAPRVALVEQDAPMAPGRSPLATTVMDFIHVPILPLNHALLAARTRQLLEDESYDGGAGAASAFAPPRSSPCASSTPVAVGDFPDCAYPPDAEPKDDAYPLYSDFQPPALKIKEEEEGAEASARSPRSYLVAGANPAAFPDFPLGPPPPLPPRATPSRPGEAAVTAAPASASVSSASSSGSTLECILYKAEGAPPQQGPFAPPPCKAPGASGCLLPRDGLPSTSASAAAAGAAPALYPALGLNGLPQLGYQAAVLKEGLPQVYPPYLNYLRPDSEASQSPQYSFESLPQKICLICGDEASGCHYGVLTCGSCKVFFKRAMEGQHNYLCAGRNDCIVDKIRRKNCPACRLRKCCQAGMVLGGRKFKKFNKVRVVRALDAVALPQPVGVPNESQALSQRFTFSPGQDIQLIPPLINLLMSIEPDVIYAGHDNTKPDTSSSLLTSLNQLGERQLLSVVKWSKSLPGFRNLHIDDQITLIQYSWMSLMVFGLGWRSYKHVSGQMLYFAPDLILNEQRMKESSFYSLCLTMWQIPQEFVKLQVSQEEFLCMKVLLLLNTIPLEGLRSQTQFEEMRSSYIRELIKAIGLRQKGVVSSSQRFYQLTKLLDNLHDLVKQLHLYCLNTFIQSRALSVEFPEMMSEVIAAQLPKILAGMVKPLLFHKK
Sequence of Retinoic acid receptor RXR-alpha (Homo sapiens) (P19793 whole entry, looked up): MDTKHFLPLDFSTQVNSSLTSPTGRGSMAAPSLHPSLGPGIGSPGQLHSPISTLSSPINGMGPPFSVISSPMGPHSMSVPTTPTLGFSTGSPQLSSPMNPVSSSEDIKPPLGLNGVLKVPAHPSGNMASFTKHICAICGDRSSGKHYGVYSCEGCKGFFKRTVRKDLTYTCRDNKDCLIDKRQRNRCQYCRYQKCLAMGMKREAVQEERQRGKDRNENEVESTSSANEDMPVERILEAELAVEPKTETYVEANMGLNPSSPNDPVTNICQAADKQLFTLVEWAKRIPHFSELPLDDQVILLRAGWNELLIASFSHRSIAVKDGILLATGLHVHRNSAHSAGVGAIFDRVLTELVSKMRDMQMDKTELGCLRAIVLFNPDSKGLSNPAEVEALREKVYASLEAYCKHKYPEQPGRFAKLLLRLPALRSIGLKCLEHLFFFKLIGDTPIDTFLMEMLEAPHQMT

With COC(=O)C(c1ccccc1Cl)N1CCc2sccc2C1 (configuration not stated) the AC50 [1] was 28.9 µM (active), the outcome [2] was “inactive” and the outcome [3] was “inactive”. The AC50 [4] was 23 µM (active) and the outcome [5] was “inactive”.
With COC(=O)C(CN)c1c[nH]c2ccc(OC)cc12 (configuration not stated) the outcome [6] was “inactive”, the outcome [7] was “inactive” and the outcome [8] was “inactive”. The outcome [9] was “inactive” and the outcome [10] was “inactive”.
With CC[N+](CC)(CCNC(=O)C(=O)NCC[N+](CC)(CC)Cc1ccccc1Cl)Cc1ccccc1Cl the outcome [6] was “inactive”, the outcome [7] was “inactive” and the outcome [11] was “inactive”. For the same molecule, the outcome [10] was “inactive”.
For CCN(CC)CCOC(=O)C(Cc1cccc2ccccc12)CC1CCCO1 (configuration not stated), the outcome [6] was “inactive”, the outcome [7] was “inactive” and the outcome [11] was “inactive”. The outcome [10] was “inactive”.
For CC1(C)S[C@@H]2[C@H](N3C(=O)C(c4ccccc4)NC3(C)C)C(=O)N2[C@H]1C(=O)O (some centres not stated), the outcome [6] was “inactive”, the outcome [7] was “inactive” and the outcome [11] was “inactive”. The outcome [9] was “inactive”.
With CC[C@@]1(O)C[C@@H]2CN(CCc3c([nH]c4ccccc34)[C@@](C(=O)OC)(c3cc4c(cc3OC)N(C)[C@H]3[C@@](O)(C(=O)OC)[C@H](OC(C)=O)[C@]5(CC)C=CCN6CC[C@]43[C@@H]65)C2)C1 the outcome [6] was “inactive”, the outcome [7] was “inactive” and the AC50 [8] was 0.0173 µM (active). For the same molecule, the outcome [8] was “inactive”, the outcome [9] was “inactive” and the AC50 [12] was 0.0734 µM (active). For the same molecule, the outcome [13] was “inactive”, the outcome [14] was “inactive” and the outcome [15] was “inactive”. For the same molecule, the outcome [16] was “inactive”.
In the case of CC=CC1=C(C(=O)O)N2C(=O)[C@@H](NC(=O)[C@H](N)c3ccc(O)cc3)[C@H]2SC1, the outcome [6] is reported as “inactive”, the outcome [7] is reported as “inactive” and the outcome [8] is reported as “inactive”. The outcome [9] was “inactive” and the outcome [10] was “inactive”.
With CCCC(=O)OC(=O)CCC the outcome [6] was “inactive”, the outcome [7] was “inactive” and the outcome [11] was “inactive”. For the same molecule, the outcome [8] was “inactive”, the outcome [9] was “inactive” and the outcome [10] was “inactive”.
In the case of Cc1cccc(C)c1NC(=O)C1CCCCN1C (configuration not stated), the outcome [6] is reported as “inactive”, the outcome [7] is reported as “inactive” and the outcome [8] is reported as “inactive”. The outcome [9] was “inactive”.
In the case of ClCC=CCCl, the outcome [6] is reported as “inactive”, the outcome [7] is reported as “inactive” and the outcome [11] is reported as “inactive”. The outcome [8] was “inactive” and the outcome [10] was “inactive”.
With CC[C@H]1OC(=O)[C@H](C)[C@@H](O[C@H]2C[C@@](C)(OC)[C@@H](O)[C@H](C)O2)[C@H](C)[C@@H](O[C@@H]2O[C@H](C)C[C@H](N(C)C)[C@H]2O)[C@](C)(O)C[C@@H](C)[C@@H]2N[C@@H](COCCOC)O[C@@H]([C@H]2C)[C@]1(C)O the outcome [6] was “inactive”, the outcome [7] was “inactive” and the outcome [8] was “inactive”. For the same molecule, the outcome [9] was “inactive” and the outcome [10] was “inactive”.
In the case of O=C(Nc1cccc2c(=O)cc(-c3nn[nH]n3)oc12)c1ccc(OCCCCc2ccccc2)cc1, the outcome [6] is reported as “inactive”, the outcome [7] is reported as “inactive” and the outcome [11] is reported as “inactive”. The outcome [9] was “inactive”.
For CC(=C(CCOC(=O)C(C)C)SSC(CCOC(=O)C(C)C)=C(C)N(C=O)Cc1cnc(C)nc1N)N(C=O)Cc1cnc(C)nc1N, the outcome [6] was “inactive”, the outcome [7] was “inactive” and the outcome [11] was “inactive”. The outcome [8] was “inactive”, the outcome [9] was “inactive” and the outcome [10] was “inactive”.
